High-throughput results as filed in PubChem BioAssay.
Sfp PPTase inh: inhibitors of Bacillus subtilis Sfp phosphopantetheinyl transferase; Q9F4F7; Biochemical Sfp PPTase activity, qHTS; Potency, µM, without a hit: largest response in the series, negative = inhibition, actives largely listed as inhibitors; 3.5% of 310,000 active;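 note: the enzyme is Sfp with the accession as filed and its product quenches rhodamine fluorescence; 0% = enzyme reaction without inhibitor and -100% = no enzyme wells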
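Buffer: 50 mM Hepes-Na pH 7.6, 10 mM MgCl2, 0.01% Nonidet P-40, 0.01% BSA. Enzyme 15 nM, pre-exposed to compound 15 min; substrates then added and fluorescence change tracked over 30 min.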
JMJD2A Tudor inh: JMJD2A Tudor domain (human) inhibition. AID 504339. AlphaScreen JMJD2A-Tudor / H3K4me3 peptide binding. Potency, µM (doses to about 114 µM), for the others: at the highest dose activity change, negative = inhibition, actives largely listed as inhibitors. O75164. 4.4% of 390,000 active; note: % is set by controls: 0 for no effect and ±100 for the full control effect; nearly all actives have a fitted effect of over 50% in size
HP1b binding inh: blocks HP1-beta chromodomain binding to methylated histone tails; AID 540317; AlphaScreen HP1-beta / biotin-H3K9me3 peptide binding; 0.56% of 390,000 active; Potency, µM (top dose mostly 114 µM), for inactives: at the highest dose activity change, negative = inhibition, most hits filed as inhibitors; P83916; note: nearly all actives have a fitted effect of over 70% in size
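Compound inhibition of the preformed complex between 50 nM HP1-beta and 50 nM biotinylated H3K9me3 peptide was read by AlphaScreen. Buffer was PBS pH 7.4 with 0.01% Tween-20. Incubations ran 30 min at room temperature, with 10 ug/mL donor/acceptor beads.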
BAZ2B inh: blocks human BAZ2B. Potency, µM (top dose mostly 114 µM), for inactives: at the top dose activity change, negative = inhibition, usual class: inhibitors. 4.4% of 360,000 active. Q9UIF8. AlphaScreen BAZ2B-H3K14Ac peptide displacement. AID 504333; note: % is set by controls: 0 for no effect and ±100 for the full control effect; nearly all actives have a fitted effect of over 60% in size
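Protein-peptide AlphaScreen: BAZ2B 50 nM, b-H3K14Ac 50 nM, 1x PBS pH 7.4 + 0.01% Tween-20. Preincubation 30 min RT; cpd 30 min RT (top 110 uM); beads 20 min RT, light-protected.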
G9a inh: blocks human histone lysine methyltransferase G9a | G9a H3K9 monomethylation, AlphaScreen, 2 h | Potency, µM (series often up to 102 µM), for the others: at the top dose activity, negative = inhibition, hits mostly inhibitors | 8.8% of 350,000 active | AID 504332; note: % is set by controls: 0 for no effect and ±100 for the full control effect; nearly all actives have a fitted effect of over 75% in size
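G9a (20 nM) was preincubated 15 min with compound, then reacted 2 h at room temperature with 500 nM biotin-H3K9 peptide and 20 µM SAM. Monomethyl-H3K9 detected by AlphaScreen using anti-H3K9me1 antibody.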
* = called active by the depositor; [ ] = another dose, or the depositor's remark. Only some compounds are listed: those with a hit (about 12% of all), similar ones and a draw of the others. Calls come from the whole dose curve; as a rule, active = well fitted curve in the direction sought with a large enough effect; inconclusive = small, poorly fitted or top-dose-only effect, or another doubt; inactive = no such curve, though single readings can be large; an effect the other way counts as inactive or inconclusive. Potency is the fitted concentration of half-maximal effect.

What do the screens show for `Cc1ccc(-c2nnn(CC(=O)N(CC3CCCO3)C(C(=O)NC3CCCC3)c3ccc(O)cc3)n2)o1` (configuration not stated)?
Sfp PPTase inh: 1.2%; JMJD2A Tudor inh: -15.3%; HP1b binding inh: -7.5%; BAZ2B inh: -6.7%; G9a inh: -40.2%

What do the screens show for `CN(C)c1ccc(NC(=O)c2ccc3nsnc3c2)cc1`?
Sfp PPTase inh: -8.2%; JMJD2A Tudor inh: -35.3%; HP1b binding inh: -13.4%; BAZ2B inh: -11.3%; G9a inh: 4.47µM*

What do the screens show for `N#Cc1ccc(OCC(O)CN2CCN(CC(O)COc3ccc(C#N)cc3)CC2)cc1` (configuration not stated)?
Sfp PPTase inh: 6.4%; JMJD2A Tudor inh: -20.4%; HP1b binding inh: -9.5%; BAZ2B inh: 4.0%; G9a inh: 28.8%

Results for Cc1nnc(SCC2=C(C(=O)O)N3C(=O)C(NC(=O)Cn4ncc(Cl)c4C)C3SC2)s1 (configuration not stated) ?
Sfp PPTase inh: 28.2µM*; JMJD2A Tudor inh: inconclusive; HP1b binding inh: 13.7%; BAZ2B inh: inconclusive; G9a inh: 28.2µM*

Results for O=C(C1=C(O)C(=O)N(CCCN2CCOCC2)C1c1ccccn1)c1cccs1 (configuration not stated) ?
Sfp PPTase inh: inconclusive; BAZ2B inh: 7.5%; G9a inh: 3.9%[59 µM]

How did Nc1ccccc1N=c1ssnc1Cl do in these assays?
Sfp PPTase inh: 1.58µM*; JMJD2A Tudor inh: inconclusive; HP1b binding inh: -13.2%; BAZ2B inh: 50.1µM*; G9a inh: 1.26µM*

Results for Cc1cc2c(s1)c1cnn(Cc3cc(C(F)(F)F)ccc3F)c(=O)c1n2C ?
JMJD2A Tudor inh: -29.5%

What do the screens show for `CCOC(=O)c1c(NC(=O)c2ccncc2)sc(C)c1C`?
Sfp PPTase inh: 22.4µM*; JMJD2A Tudor inh: -21.0%; HP1b binding inh: 18.6%; BAZ2B inh: -7.6%; G9a inh: 15.8µM*

What do the screens show for `CCOc1ccc(Nc2nc(Cc3nnc(SCC(=O)NCC4CCCO4)n3C)cs2)cc1` (configuration not stated)?
Sfp PPTase inh: 28.2µM*; JMJD2A Tudor inh: inconclusive; HP1b binding inh: -7.9%; BAZ2B inh: inconclusive; G9a inh: -21.7%[59 µM]

What do the screens show for `NC(=O)c1sc2nc3c(cc2c1N)CCCCCC3`?
Sfp PPTase inh: 31.6µM*; JMJD2A Tudor inh: -18.1%; HP1b binding inh: 23.6%; BAZ2B inh: -13.7%; G9a inh: 50.1µM*

How did Cc1ccc(C)c(Nc2c(F)c(F)c(F)c(F)c2C(=O)O)c1 do in these assays?
Sfp PPTase inh: 4.7%; JMJD2A Tudor inh: -4.2%; HP1b binding inh: 22.3%; BAZ2B inh: -14.3%; G9a inh: 0.3%

Results for Nc1ccc(N2CCN(c3ccc(F)cc3)CC2)cc1 ?
Sfp PPTase inh: -2.7%; JMJD2A Tudor inh: inconclusive; HP1b binding inh: inconclusive; BAZ2B inh: 35.5µM*

What do the screens show for `C(=N\N1CCN(C2c3ccccc3-c3ccccc32)CC1)/c1ccccn1`?
Sfp PPTase inh: -22.1%; JMJD2A Tudor inh: 17.8µM*; HP1b binding inh: inconclusive; BAZ2B inh: 20µM*; G9a inh: 47.7%[0.501 µM]

What do the screens show for `O=[N+]([O-])c1ccc(N2CCN(c3ccc(O)cc3)CC2)cn1`?
Sfp PPTase inh: 56.2µM*; JMJD2A Tudor inh: inconclusive; HP1b binding inh: inconclusive; BAZ2B inh: inconclusive; G9a inh: 11.2µM*

What do the screens show for `CCN(CC)CCCN1C(=O)C(O)=C(C(=O)c2sc(C)nc2C)C1c1ccc(C)o1` (configuration not stated)?
Sfp PPTase inh: 1.1%; BAZ2B inh: -22.1%; G9a inh: -17.1%[59 µM]

What do the screens show for `Cn1nnnc1Sc1ncnc2scc(-c3cccc(C#N)c3)c12`?
JMJD2A Tudor inh: -8.2%

How did CCOC(=O)c1cccc(NC(=O)CN2CCN(c3ccc(OC)cc3)CC2)c1 do in these assays?
Sfp PPTase inh: -3.1%; JMJD2A Tudor inh: inconclusive; HP1b binding inh: -24.4%; BAZ2B inh: inconclusive; G9a inh: 56.2µM*

How did O=C(CSc1n[nH]c(-c2cccnc2)n1)Nc1ccccc1 do in these assays?
Sfp PPTase inh: -4.0%; JMJD2A Tudor inh: -5.1%; HP1b binding inh: 53.0%; BAZ2B inh: 11.2%; G9a inh: 12.4%[59 µM]
